In the supplement of paper PMC11732987, “Enantioselective OTUD7B fragment discovery through chemoproteomics screening and high-throughput optimisation” (Communications Chemistry, 2025):
Unmarked numbers belong to inactive results.

What was measured:
Assay in all cases: log2 ratio of Biotin-Ahx-Ub-VS probe labelling (compound/DMSO); higher = less target engagement, active = hit call of the paper (q ≤ 0.05, log2 ratio ≤ -1)
Settings in all cases: treatment time: 3 h
[1] = compound: ClCC(=O)NC1CCCc2ccccc12
How it was run: (§1)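 DUBs in HEK293T lysate were labelled with Biotin-Ahx-Ub-VS (0.5 µM final, 1 h) after a 3 h treatment with compound at 50 or 200 µM or with DMSO, done in triplicate on 495 µg of lysate per sample. NeutrAvidin-enriched proteins were digested with LysC and trypsin and run by diaPASEF LC-MS/MS. Median-normalised label-free quantities gave average base-two log ratios of compound to DMSO by unpaired t-test, restricted to proteins with at least 2 unique peptides.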

[2] = compound: ClCC(=O)NC1CCOc2ccc(Cl)cc12
How it was run: as §1

[3] = compound: ClCC(=O)NC1CCSc2ccccc12
How it was run: as §1

[4] = compound: ClCC(=O)N[C@H]1CCCc2ccccc12
How it was run: as §1

[5] = compound: Fc1ccc(N2CCN(c3nc4c(CN(C(CCl)=O)CC4)cn3)CC2)cc1.Cl.Cl
How it was run: as §1

Sequence of UniProt Q6GQQ9 (Q6GQQ9 whole entry): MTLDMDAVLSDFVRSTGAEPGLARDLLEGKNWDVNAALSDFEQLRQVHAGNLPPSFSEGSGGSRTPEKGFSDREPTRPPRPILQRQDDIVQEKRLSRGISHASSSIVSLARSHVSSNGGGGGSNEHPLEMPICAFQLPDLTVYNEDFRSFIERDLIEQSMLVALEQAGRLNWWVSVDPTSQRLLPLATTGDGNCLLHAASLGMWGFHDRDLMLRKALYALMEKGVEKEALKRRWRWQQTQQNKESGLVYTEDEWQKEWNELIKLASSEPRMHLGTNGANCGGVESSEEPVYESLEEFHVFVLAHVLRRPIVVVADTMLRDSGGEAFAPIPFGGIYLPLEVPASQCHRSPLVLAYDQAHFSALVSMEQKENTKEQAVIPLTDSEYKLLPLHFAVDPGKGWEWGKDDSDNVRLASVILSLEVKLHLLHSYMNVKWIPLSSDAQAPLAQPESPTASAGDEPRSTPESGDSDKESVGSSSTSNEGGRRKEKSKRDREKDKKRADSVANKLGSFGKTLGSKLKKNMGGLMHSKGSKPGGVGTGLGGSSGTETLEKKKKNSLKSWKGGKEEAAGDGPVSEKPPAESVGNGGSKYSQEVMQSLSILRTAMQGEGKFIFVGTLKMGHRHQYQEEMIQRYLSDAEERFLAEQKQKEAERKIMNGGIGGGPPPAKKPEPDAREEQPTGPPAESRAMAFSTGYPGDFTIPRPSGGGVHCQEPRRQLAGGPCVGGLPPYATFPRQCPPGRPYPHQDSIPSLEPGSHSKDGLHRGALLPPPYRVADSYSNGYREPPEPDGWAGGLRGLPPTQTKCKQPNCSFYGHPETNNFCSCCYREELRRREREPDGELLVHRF
Sequence of UniProt P51784 (P51784 whole entry): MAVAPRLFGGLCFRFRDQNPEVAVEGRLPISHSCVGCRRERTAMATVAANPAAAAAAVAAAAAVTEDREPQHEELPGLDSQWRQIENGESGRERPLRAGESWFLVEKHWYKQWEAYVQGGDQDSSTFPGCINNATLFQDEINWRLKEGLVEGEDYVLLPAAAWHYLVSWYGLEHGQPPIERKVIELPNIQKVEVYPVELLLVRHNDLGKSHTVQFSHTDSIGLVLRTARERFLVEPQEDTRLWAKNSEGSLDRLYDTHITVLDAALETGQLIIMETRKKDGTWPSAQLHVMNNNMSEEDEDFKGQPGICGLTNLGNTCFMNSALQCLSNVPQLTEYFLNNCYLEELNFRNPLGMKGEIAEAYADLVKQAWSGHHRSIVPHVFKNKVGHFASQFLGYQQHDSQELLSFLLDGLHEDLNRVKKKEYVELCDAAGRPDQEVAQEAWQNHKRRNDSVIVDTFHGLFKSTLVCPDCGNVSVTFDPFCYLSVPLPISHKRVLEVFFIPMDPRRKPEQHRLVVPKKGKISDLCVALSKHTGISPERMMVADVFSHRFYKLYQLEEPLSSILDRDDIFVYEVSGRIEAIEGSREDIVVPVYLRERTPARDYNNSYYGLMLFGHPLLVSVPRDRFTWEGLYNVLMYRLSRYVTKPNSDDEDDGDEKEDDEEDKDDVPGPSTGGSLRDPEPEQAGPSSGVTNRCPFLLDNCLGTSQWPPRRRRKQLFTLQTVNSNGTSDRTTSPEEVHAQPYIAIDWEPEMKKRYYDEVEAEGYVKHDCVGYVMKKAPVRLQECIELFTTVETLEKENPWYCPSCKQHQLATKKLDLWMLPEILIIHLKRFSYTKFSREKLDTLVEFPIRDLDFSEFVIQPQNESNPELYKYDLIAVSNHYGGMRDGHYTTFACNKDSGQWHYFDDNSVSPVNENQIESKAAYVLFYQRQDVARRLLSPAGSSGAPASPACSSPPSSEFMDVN
Sequence of UniProt Q92905 (Q92905 whole entry, looked up): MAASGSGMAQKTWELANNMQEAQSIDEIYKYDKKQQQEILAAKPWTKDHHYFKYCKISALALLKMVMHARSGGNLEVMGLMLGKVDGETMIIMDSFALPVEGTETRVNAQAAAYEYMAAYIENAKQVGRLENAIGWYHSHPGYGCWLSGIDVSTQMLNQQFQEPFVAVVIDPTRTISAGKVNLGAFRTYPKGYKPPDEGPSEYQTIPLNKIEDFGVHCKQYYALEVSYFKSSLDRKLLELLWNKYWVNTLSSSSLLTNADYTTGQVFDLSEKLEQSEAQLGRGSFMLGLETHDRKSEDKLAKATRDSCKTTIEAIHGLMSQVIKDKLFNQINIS
Sequence of UniProt O00487 (O00487 whole entry): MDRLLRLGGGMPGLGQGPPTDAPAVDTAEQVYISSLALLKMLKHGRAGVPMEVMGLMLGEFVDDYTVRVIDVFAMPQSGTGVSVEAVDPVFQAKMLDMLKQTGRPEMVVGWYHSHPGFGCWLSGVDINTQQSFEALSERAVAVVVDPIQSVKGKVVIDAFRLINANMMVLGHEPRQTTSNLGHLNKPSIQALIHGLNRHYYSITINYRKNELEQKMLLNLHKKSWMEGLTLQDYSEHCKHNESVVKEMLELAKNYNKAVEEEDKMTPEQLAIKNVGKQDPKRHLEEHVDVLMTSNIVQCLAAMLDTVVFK
Sequence of UniProt P15374 (P15374 whole entry): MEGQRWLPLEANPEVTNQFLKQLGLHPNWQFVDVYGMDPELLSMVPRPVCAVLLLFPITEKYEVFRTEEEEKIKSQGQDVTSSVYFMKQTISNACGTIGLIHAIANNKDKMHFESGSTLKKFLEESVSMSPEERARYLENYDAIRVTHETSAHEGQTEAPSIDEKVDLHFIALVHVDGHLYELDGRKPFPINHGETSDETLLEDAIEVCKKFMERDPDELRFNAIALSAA
Sequence of UniProt Q5T2D3 (Q5T2D3 whole entry): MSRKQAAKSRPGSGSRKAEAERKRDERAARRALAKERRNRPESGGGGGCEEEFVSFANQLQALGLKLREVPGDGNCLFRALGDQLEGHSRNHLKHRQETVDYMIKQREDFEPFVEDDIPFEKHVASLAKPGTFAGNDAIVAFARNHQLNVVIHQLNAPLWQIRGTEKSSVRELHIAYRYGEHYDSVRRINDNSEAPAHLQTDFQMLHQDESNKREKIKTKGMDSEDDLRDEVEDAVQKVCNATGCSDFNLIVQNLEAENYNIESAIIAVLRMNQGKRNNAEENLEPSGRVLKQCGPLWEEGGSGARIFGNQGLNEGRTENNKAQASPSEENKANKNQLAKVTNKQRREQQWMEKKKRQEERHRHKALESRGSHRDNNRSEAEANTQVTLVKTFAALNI
Sequence of UniProt Q9Y5T5 (Q9Y5T5 whole entry, looked up): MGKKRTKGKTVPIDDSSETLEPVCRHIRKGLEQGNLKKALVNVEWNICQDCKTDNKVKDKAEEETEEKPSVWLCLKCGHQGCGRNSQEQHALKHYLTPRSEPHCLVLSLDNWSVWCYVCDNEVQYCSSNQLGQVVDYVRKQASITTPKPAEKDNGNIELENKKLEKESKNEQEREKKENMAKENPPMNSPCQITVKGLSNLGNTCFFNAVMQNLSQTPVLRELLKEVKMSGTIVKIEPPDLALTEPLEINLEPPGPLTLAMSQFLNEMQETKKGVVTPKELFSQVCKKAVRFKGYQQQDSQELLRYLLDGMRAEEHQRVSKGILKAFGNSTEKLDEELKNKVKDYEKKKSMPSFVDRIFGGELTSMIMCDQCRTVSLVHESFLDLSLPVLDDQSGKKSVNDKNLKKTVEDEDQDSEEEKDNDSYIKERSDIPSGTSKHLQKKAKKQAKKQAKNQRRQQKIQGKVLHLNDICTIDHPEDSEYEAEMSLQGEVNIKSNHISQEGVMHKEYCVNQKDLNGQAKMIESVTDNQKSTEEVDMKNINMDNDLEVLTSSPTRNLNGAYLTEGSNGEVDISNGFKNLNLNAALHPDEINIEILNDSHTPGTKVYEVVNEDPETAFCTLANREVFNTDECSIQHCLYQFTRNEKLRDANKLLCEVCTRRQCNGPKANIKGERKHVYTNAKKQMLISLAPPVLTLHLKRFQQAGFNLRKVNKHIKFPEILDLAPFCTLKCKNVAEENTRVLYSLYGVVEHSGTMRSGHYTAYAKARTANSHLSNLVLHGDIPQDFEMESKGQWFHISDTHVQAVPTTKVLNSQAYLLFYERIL
Sequence of UniProt Q93009 (Q93009 whole entry, looked up): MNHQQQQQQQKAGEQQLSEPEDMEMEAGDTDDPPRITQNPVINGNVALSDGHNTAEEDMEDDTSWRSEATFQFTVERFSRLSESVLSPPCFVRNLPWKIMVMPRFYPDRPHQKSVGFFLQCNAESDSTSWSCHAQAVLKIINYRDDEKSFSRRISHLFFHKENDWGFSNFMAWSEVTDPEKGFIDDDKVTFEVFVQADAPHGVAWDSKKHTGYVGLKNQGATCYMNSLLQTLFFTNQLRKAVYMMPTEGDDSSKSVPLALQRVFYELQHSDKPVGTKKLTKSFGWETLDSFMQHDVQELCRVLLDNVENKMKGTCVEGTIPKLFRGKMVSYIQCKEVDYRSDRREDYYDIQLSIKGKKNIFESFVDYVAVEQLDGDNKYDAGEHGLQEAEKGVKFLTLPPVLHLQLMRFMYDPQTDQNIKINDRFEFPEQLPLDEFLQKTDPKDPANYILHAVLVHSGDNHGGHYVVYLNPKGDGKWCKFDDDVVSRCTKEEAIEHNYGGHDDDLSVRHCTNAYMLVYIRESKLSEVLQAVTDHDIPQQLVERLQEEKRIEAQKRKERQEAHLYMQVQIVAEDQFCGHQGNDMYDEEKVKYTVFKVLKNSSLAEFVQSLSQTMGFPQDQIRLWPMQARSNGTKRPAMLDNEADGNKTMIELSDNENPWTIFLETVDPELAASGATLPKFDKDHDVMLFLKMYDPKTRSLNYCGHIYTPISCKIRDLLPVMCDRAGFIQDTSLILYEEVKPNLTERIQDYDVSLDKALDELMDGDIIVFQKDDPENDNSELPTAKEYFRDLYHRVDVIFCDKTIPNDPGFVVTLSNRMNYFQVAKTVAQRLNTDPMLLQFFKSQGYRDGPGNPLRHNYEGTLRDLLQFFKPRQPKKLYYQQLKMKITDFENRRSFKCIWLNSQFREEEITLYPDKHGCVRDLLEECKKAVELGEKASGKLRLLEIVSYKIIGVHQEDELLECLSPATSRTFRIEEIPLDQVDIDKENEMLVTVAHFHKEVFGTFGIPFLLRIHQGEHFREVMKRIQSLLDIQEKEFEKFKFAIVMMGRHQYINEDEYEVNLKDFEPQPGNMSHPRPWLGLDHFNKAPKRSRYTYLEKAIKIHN

| Target | log2 ratio of Biotin-Ahx-Ub-VS probe labelling ([1]; compound concentration: 50uM) | log2 ratio of Biotin-Ahx-Ub-VS probe labelling ([1]; compound concentration: 200uM) | log2 ratio of Biotin-Ahx-Ub-VS probe labelling ([2]; compound concentration: 50uM) | log2 ratio of Biotin-Ahx-Ub-VS probe labelling ([2]; compound concentration: 200uM) | log2 ratio of Biotin-Ahx-Ub-VS probe labelling ([3]; compound concentration: 50uM) | log2 ratio of Biotin-Ahx-Ub-VS probe labelling ([3]; compound concentration: 200uM) | log2 ratio of Biotin-Ahx-Ub-VS probe labelling ([4]; compound concentration: 50uM) | log2 ratio of Biotin-Ahx-Ub-VS probe labelling ([4]; compound concentration: 200uM) | log2 ratio of Biotin-Ahx-Ub-VS probe labelling ([5]; compound concentration: 50uM) | log2 ratio of Biotin-Ahx-Ub-VS probe labelling ([5]; compound concentration: 200uM) |
| --- | --- | --- | --- | --- | --- | --- | --- | --- | --- | --- |
| COPS5 (UniProt Q92905) | -0.103 | 0.0648 | -0.403 | -0.0328 | -0.0481 | 0.169 | -0.289 | -0.229 | -0.304 | 0.0806 |
| OTUB1 (UniProt Q96FW1) | -0.212 | -0.0215 | -0.31 | -0.319 | 0.00122 | -0.246 | 0.0292 | -0.0965 | 0.0783 | -0.137 |
| EIF3F (UniProt O00303) | -0.228 | 0.0219 | -0.17 | 0.0998 | -0.0176 | 0.00311 | -0.292 | 0.0431 | 0.028 | 0.0109 |
| USP16 (UniProt Q9Y5T5) | -0.384 | -0.472 | -0.353 | -0.626 | -0.00515 | -0.114 | 0.221 | 0.339 | -0.277 | -0.62 |
| ATXN3 (UniProt P54252) | -0.0534 | -0.164 | -0.0955 | -0.25 | 0.24 | -0.293 | -0.316 | -0.596 | -0.648 | -2.72 (active) |
| USP19 (UniProt O94966) | -0.205 | -0.219 | -0.252 | -0.38 | -0.00658 | -0.393 | -0.0565 | -0.411 | -1.25 (active) | -3.86 (active) |
| USP7 (UniProt Q93009) | -0.0886 | -0.205 | -0.182 | -0.301 | 0.0569 | -0.25 | 0.0324 | -0.432 | -0.507 | -1.83 (active) |
| USP36 (UniProt Q9P275) | 0.0611 | 0.171 | -0.00761 | -0.088 | 0.158 | 0.1 | -0.0619 | -0.0962 | -0.181 | -0.183 |
| OTUD4 (UniProt Q01804) | -1.22 (active) | -1.53 (active) | -0.449 | -1.11 (active) | -1.2 (active) | -1.84 (active) | -1.48 (active) | -1.79 (active) | -0.0534 | -0.739 |
| UniProt Q8TE49 | -1.68 (active) | -2.58 (active) | -0.472 | -2.17 (active) | -0.368 | -2.26 (active) | -2.07 (active) | -2.92 (active) | -0.151 | -1.37 (active) |
| USP10 (UniProt Q14694) | -0.107 | 0.139 | -0.314 | -0.0917 | -0.0829 | 0.0327 | -0.162 | 0.0178 | -0.0782 | -0.162 |
| OTUD6B (UniProt Q8N6M0) | -0.12 | -0.0737 | -0.248 | -0.361 | 0.0363 | -0.296 | -0.00611 | -0.364 | -0.105 | -1.28 (active) |
| USP28 (UniProt Q96RU2) | -0.263 | -0.626 | -0.164 | -0.586 | -0.108 | -0.622 | -0.259 | -0.947 | -0.134 | -1.12 (active) |
| UniProt Q5T2D3 | -0.177 | 0.0818 | -0.361 | -0.177 | -0.0329 | -0.156 | -0.0344 | -0.199 | -0.00755 | -0.416 |
| UniProt O00487 | -0.451 | -0.117 | -0.207 | 0.0311 | 0.124 | -0.15 | -0.0195 | -0.0757 | 0.285 | 0.135 |
| USP34 (UniProt Q70CQ2) | -0.752 | -0.268 | 0.178 | 0.0865 | -0.0836 | -0.557 | -0.0266 | 0.046 | -0.25 | -0.554 |
| USP46 (UniProt P62068) | -0.0934 | -0.257 | -0.229 | -0.251 | -0.017 | -0.304 | -0.00597 | -0.413 | -0.241 | -1.72 (active) |
| USP5 (UniProt P45974) | 0.0451 | 0.134 | 0.0362 | -0.0604 | 0.236 | -0.0467 | 0.0744 | -0.095 | 0.22 | -0.287 |
| USP14 (UniProt P54578) | -0.364 | 0.154 | -0.397 | -0.0189 | -0.186 | -0.179 | 0.115 | -0.537 | 0.108 | -0.424 |
| USP54 (UniProt Q70EL1) | -0.548 | 0.0905 | 0.326 | 0.176 | 0.0467 | 0.0947 | -1.58 (active) | -0.206 | -0.663 | 0.547 |
| OTUD7B (UniProt Q6GQQ9) | -4.5 (active) | -5.65 (active) | -2.75 (active) | -5.2 (active) | -3.62 (active) | -5.08 (active) | -5.19 (active) | -5.13 (active) | -0.187 | -1.57 (active) |
| UCHL3 (UniProt P15374) | -0.203 | 0.0177 | -0.519 | -0.27 | -0.0871 | -0.294 | -0.224 | -0.372 | -1.23 (active) | -4.19 (active) |
| UniProt P51784 | 0.0554 | 0.032 | -0.0759 | -0.235 | 0.214 | -0.104 | 0.124 | -0.322 | 0.0256 | -1.01 (active) |
| USP25 (UniProt Q9UHP3) | -0.808 | 0.0737 | 0.221 | 0.509 | -0.0574 | -0.126 | -0.809 | -1.97 (active) | 0.382 | -1.03 |
